System: Vero E6 infected with SARS-CoV-2
Assay: inhibition of SARS-CoV-2 cytopathic effect; higher = more antiviral protection, active = above 15
Conditions: 48 h

Measured: inhibition of SARS-CoV-2 cytopathic effect

Cc1ccc(Cl)c(OCC(O)CNC(C)(C)C)c1 (stereo not given) [bupranolol]
inactive: 1 nM 1.32% | 8.33 nM -0.4% | 100 nM -5.32% | 833.33 nM -1.98% | 10000 nM -0.94%

CCC[C@@H]1C[C@@H](C(=O)N[C@@H]([C@H]2O[C@H](SC)[C@H](O)[C@@H](O)[C@H]2O)[C@H](C)Cl)N(C)C1
inactive: 1 nM 0.61% | 8.33 nM -0.55% | 100 nM -0.83% | 833.33 nM -2.28% | 10000 nM -4.1%

CC(C)CCN1c2nc(Nc3cc(F)c(O)c(F)c3)ncc2N(C)C(=O)[C@@H]1C
inactive: 1 nM -1.15% | 8.33 nM -2.75% | 100 nM -6.09% | 833.33 nM -0.02% | 10000 nM 8.71%

COc1cc(C[C@H]2C(=O)OC[C@@H]2Cc2ccc(OC)c(OC)c2)ccc1O [arctigenin]
inactive: 1 nM -2.79% | 8.33 nM 0.36% | 100 nM -2.78% | 833.33 nM 0.01% | 10000 nM 2.1%

O=C(O)c1cc(-c2ccccc2)nc2ccccc12 [cinchophen]
inactive: 1 nM -0.85% | 8.33 nM -0.04% | 100 nM -2.56% | 833.33 nM 0.2% | 10000 nM 2.97%

Nc1nc(Nc2ccc(S(N)(=O)=O)cc2)nn1C(=O)c1c(F)cccc1F
inactive: 1 nM 2.48% | 8.33 nM 1.33% | 100 nM 0.15% | 833.33 nM -0.22% | 10000 nM 10.8%

CC(C)(C)C(=O)C(Oc1ccc(Cl)cc1)n1ccnc1 (stereo not given) [climbazole]
inactive: 1 nM -1.08% | 8.33 nM 1.03% | 100 nM -1.59% | 833.33 nM -1.58% | 10000 nM 0.15%

O=C(O)CCc1c(C(=O)O)[nH]c2cc(Cl)cc(Cl)c12
inactive: 1 nM 0.7% | 8.33 nM 2.79% | 100 nM 1.68% | 833.33 nM -2.26% | 10000 nM 0.81%

CCC(=O)O[C@H]1[C@H](O[C@@H]2[C@@H](C)[C@H](O[C@H]3C[C@@](C)(OC)[C@@H](O)[C@H](C)O3)[C@@H](C)C(=O)O[C@H](CC)[C@@](C)(O)[C@H](O)[C@@H](C)C(=O)[C@H](C)C[C@@]2(C)O)O[C@H](C)C[C@@H]1N(C)C [erythromycin-estolate]
inactive: 1 nM -0.2% | 8.33 nM 1.07% | 100 nM 2.51% | 833.33 nM 2.85% | 10000 nM -0.99%

C#CC[C@H](c1nc2cc(Cl)ccc2c(=O)n1Nc1ccccc1)N(CCCN)C(=O)c1cccc(Cl)c1F
inactive: 1 nM -0.8% | 8.33 nM -0.99% | 100 nM 0.22% | 833.33 nM 1.38% | 10000 nM -9.07%

O=C1/C(=C/c2ccccc2)C[C@@]2(O)[C@H]3Cc4ccc(O)c5c4[C@@]2(CCN3CC2CC2)[C@H]1O5
inactive: 1 nM -2.61% | 8.33 nM 0.97% | 100 nM 1.2% | 833.33 nM 8.78% | 10000 nM -26.4%

Cc1ccc(-c2ccc(C)cn2)nc1 [abametapir]
inactive: 1 nM -4.6% | 8.33 nM 1.76% | 100 nM -1.42% | 833.33 nM -3.2% | 10000 nM -1.76%

CC(CNS(=O)(=O)C(C)C)c1ccc(-c2ccc(C#N)cc2)cc1 (stereo not given)
inactive: 1 nM -2% | 8.33 nM 0.02% | 100 nM 0.68% | 833.33 nM 0.84% | 10000 nM 0.85%

COc1cccc2c1c(O)c(C(=O)N(C)c1ccc(C(F)(F)F)cc1)c(=O)n2C [tasquinimod]
inactive: 1 nM 1.2% | 8.33 nM 3.29% | 100 nM 1.4% | 833.33 nM 1.35% | 10000 nM 1.05%

Cc1ccc2c(c1)C(=O)[C@]1(O)CCN(c3ccccc3)C1=N2 (racemic) [blebbistatin-(+/-)]
inactive: 1 nM 0.35% | 8.33 nM -0.695% | 100 nM -1.93% | 833.33 nM -1.36% | 10000 nM -2.33%

C[C@H](Cc1ccc2c(c1)OC(C(=O)O)(C(=O)O)O2)NC[C@H](O)c1cccc(Cl)c1
inactive: 1 nM 0.95% | 8.33 nM 3.71% | 100 nM -1.72% | 833.33 nM -1.35% | 10000 nM 2.18%

COc1ccc(NS(=O)(=O)c2ccc(/N=N/c3ccc(O)c(C(=O)O)c3)cc2)nn1 [salazodine]
inactive: 1 nM 0.92% | 8.33 nM 3.48% | 100 nM 1.53% | 833.33 nM -1.71% | 10000 nM -1.01%

From the supplement of paper PMC13380429
